# Results from the supplement of paper PMC6555819.
# Tests used:
# Assay in all cases: PBM binding z-score (relative to random genomic background probes); higher = stronger binding; sequences stand for … in GC…GCGATTGACAGCGTAGAATGAAGG
# [1] = test system: RARb homodimer (NR concentration 270 nM)
# In short: (§1)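 Custom Agilent 4×180K protein-binding microarrays carried double-stranded probes. Their 34-nt variable regions held direct-repeat seeds, single-nucleotide variants, half-site ablations and random human genomic background sequences. Arrays were incubated 1 h with ligand-free nuclear receptor dimers in PBS pH 7.4, 2% milk, 0.02% Triton X-100, 1 mM DTT, 0.2 mg/mL BSA and 0.4 mg/ml salmon testes DNA. Antibodies against each partner (one per run) detected binding, and scanned fluorescence was regression-normalized. Binding z-scores use random background probes as reference.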
# [2] = test system: RARg:RXRa (NR concentration 270 nM, RXRa partner concentration 90 nM)
# In short: as §1
# [3] = test system: RARg homodimer (NR concentration 270 nM)
# In short: as §1
# [4] = test system: RXRa DBDmut IVT, anti-RXR (DBD mutation: RXRa K156A/R161A, NR concentration 90 nM)
# In short: as §1
# [5] = test system: RXRa homodimer (NR concentration 180 nM)
# In short: as §1
# [6] = test system: THRa:RXRa (NR concentration 90 nM, RXRa partner concentration 90 nM)
# In short: as §1
# [7] = test system: THRa homodimer (NR concentration 90 nM)
# In short: as §1
# [8] = test system: VDR homodimer (NR concentration 270 nM)
# In short: as §1
Sequence,PBM binding z-score [1],PBM binding z-score [2],PBM binding z-score [3],PBM binding z-score [4],PBM binding z-score [5],PBM binding z-score [6],PBM binding z-score [7],PBM binding z-score [8]
ATCGAAAGGTCGAGGTGAGTATGGAGAAAGGGAA,2.76,4.21,4.51,0.698,4.17,2.84,0.743,0.435
CCGACTGGGGCATAAGGTTACCGTAAGCCAGCCC,1.83,2.05,1.06,-0.367,1.34,2.26,1.13,-0.402
ACTAGTAGTTGAGACGAGGGCAACCGATAGGTTG,1.26,0.496,0.837,-0.186,0.422,2.71,-0.0205,0.686
CGTACAAGGTCAATGCTAGGTCAGTGAAAGCATT,5.18,7.9,7.1,3.82,6.04,4.45,3.05,3.22
CTCGAAAGGTCGGTGGAGGTGAGTATACGGATAA,2.57,2.73,2.83,0.607,2.32,4.27,0.235,0.546
CAAACTAGGTCACGAAAGGTCGAAGTCGAATGAC,5,6.14,6.69,2.17,5.66,4.65,1.9,2.3
CCGACTGGGGCAGAAACGTTACCATACCATCCGG,-0.276,-0.119,-0.0645,-0.654,-0.341,-0.691,-0.735,-0.552
TCAGACAGGTGAAGGTCACTCAGGTACGCAGTCG,4.11,3.63,4.11,1.7,3.51,3.79,1.43,2.39
ACTATTAGTTGAGACGATGGCAACCGATAGGTTG,-0.57,0.459,0.26,0.0509,0.0596,-0.111,-0.705,0.236
TCTATTAGTTGAAGGGCAACCGTCGAGTCCGTTT,1.41,0.513,0.573,1.63,0.558,0.234,0.122,1.61
ATCTCTAGGTAAAGATGGTTCAGTGAATGCAAAT,-0.0603,0.324,0.292,-0.0269,0.0778,0.592,0.0966,0.095
TGAAAGAGGTTAAAGATCAGGGAACGTGGCGTCG,1.1,2.9,1.68,0.56,4.19,1.63,-0.693,0.28
CCTGCTAGGTCAATGGACAGCTAAAGCAGCTCGC,2.51,3.34,4.17,1.5,1.8,1.95,0.0455,0.153
GCTAGTTGGTCAGTAAAAGGTCGCACACCGGTCG,2.98,2.68,1.8,0.145,1.95,1.61,0.192,0.447
ATATGTAGGTTATCGGGTCATTCGGTTTGCGCAT,2.88,3.2,2.3,1.52,3.53,3.28,2.94,4.19
AGTCAAAGATCACTAGGTAACGTAAGATTCAGCT,-0.307,0.422,0.489,-0.0538,0.356,0.378,-0.116,-0.051
GCTAGTTGGTCAGTAAAACGTCACACACCGGTCG,0.309,-0.139,0.216,-0.207,-0.264,-0.444,-0.619,-0.255
ATCACTAGGTAAGACTCAGTTCAGTGAAGAACGC,0.405,0.282,0.333,0.204,-0.0584,0.526,0.536,1.28
CCTCGGAGGACAGAAGGTCAGACCTGTCCGCTTT,3.7,3.17,3.3,0.392,2.08,2.39,-0.0906,0.229

Sequence,PBM binding z-score [1],PBM binding z-score [2],PBM binding z-score [3],PBM binding z-score [4],PBM binding z-score [5],PBM binding z-score [6],PBM binding z-score [7],PBM binding z-score [8]
TCATATAGGTAAAGGTGAAGGTCGAACGATATGA,2.28,2.15,2.07,0.787,2.51,1.82,0.00279,0.402
AGAACGAGGGCAATGAATTGATAGCACGGGTGGC,0.905,1.08,1.27,1.34,0.98,0.765,-0.323,0.621
ATCGAAAGGTCGAGGGGAGTATAGAGAAAGGGAA,2.84,4.18,4.21,1.4,3.94,2.05,0.272,0.958
CGTCAAAGTACAAGGTAACGTAACAGAAAGCAGC,0.287,0.552,1.1,0.923,0.455,1.37,0.356,-0.157
CCGACTGGGGCATAAGGTTACTATAAGCCAGCCC,1.38,1.37,0.813,-0.277,1.04,1.59,0.819,0.0174
TCTAGTAGATCAAAGGTTAAGAAAGCCGAAGCCT,1.26,1.37,0.721,0.713,3.04,1.19,-0.728,-0.063
CATACAGGGTCTGCTAGGCCAGAGTAGGGACGGC,-0.0672,-0.0355,0.276,-0.952,0.034,0.13,-0.32,-0.486
TCTATTAATTGATTAGGGCAACCGAAACAGCGGA,0.555,0.404,0.432,0.717,0.315,0.691,0.741,1.36
ATTAGCAGGCCAAGTTTGGGTCACTCAAACAAAG,2.04,2.39,1.91,0.00898,0.882,2.69,0.986,0.34
CCTATTAGTGGACCATAAGGGCAACCGAAGCTCG,1.53,0.433,0.657,0.115,0.31,1.38,0.862,0.415
TCATATAGGTAATACAGGTGAACGTCGGCATCTA,0.903,0.819,0.771,1.86,1.55,1.18,0.563,0.482
CCTACTGGGCCATTCCGAGGTCATTGATCATATG,3.36,3.43,2.28,1.08,2.86,3.68,3.62,4.08
GCCTATAGGTAATACAAGGTGAAAGTCCGATTGT,0.782,0.406,0.334,0.0892,0.582,4.25,1.06,-0.376
ACTATTAGTTGACTTACGGCAACCGATACGACGC,0.0214,0.528,0.668,0.643,0.39,0.386,-0.0482,-0.179
CCTAGCAGGCCAGAGTCACTCAAGCATTTCGCTT,-0.596,-0.447,-0.706,-0.204,-0.442,-0.569,-0.769,-0.726
TAGCCTAGGTCATTCAGGGGCCAGTAAAGAAAGC,3.38,6.24,4.69,1.5,3.27,3.63,0.491,1.24
CCGACTGGGGCATAAGGTTACCTTAAGCCAGCCC,1.66,1.26,0.711,-0.657,0.903,2.3,2.31,-0.441
ACTATTAGTTGACTCAGGGCAACCGATACGACGC,0.937,0.721,0.905,0.661,0.488,1.5,0.878,0.644
TCGAGTAGGTTAGGGGAATTCAGAATGGCGTCGA,0.239,-0.23,-0.153,0.0691,-0.0464,0.0502,-0.191,-0.0168

Sequence,PBM binding z-score [1],PBM binding z-score [2],PBM binding z-score [3],PBM binding z-score [4],PBM binding z-score [5],PBM binding z-score [6],PBM binding z-score [7],PBM binding z-score [8]
TGAATGGGGTTATAAGATCAGGGAACGTTGCAAA,1.49,2.3,0.965,1.6,3.95,2.45,1,1.23
GATACAGGGTCAGCTAGAGGCCATAGTATGGAAA,3.52,6.77,4.83,1.57,3.96,3.29,0.486,1.33
ACTAGCAGGCTAAGTTTGGGTCACTCAAACAAAG,1.72,0.94,0.818,-0.349,0.549,2.37,0.936,-0.0144
CGAATTAGGTCATTGACAGGACAGTGAATAGTAA,2.68,4.6,4.22,2.69,2.53,3.33,1.54,1.22
CCTATTAGCTGACCATAAGGGCAACCGAAGCTCG,1.61,0.474,0.729,0.637,0.376,1.38,1.18,0.435
GCTGCTAGGTCAACCGATGGTCAGCTAAAGCTCG,3.51,5.42,5.15,1.31,3.11,2.71,0.689,-0.333
GCTTACGGGTCAAAGGTTATACCATGAATAGAAT,3.74,6.93,4.71,2.59,9.41,4.17,0.206,1.77
GCTATTAGTTCAAAGGGCAACCGAATGATTCTCG,2.95,3.39,2.76,3.02,4.05,1.74,-0.325,1.87
ACTCGGAGGACAAAGGTCAGATCTACGCCAGTGA,4.47,5.88,5.52,1.38,4.78,3.36,0.695,1.27
CGTCCAAGGGCAGAGAGGTCAGTGAATGCCGAGT,4.03,3.5,4.06,1.49,2.27,2.68,0.704,3.19
TCTAACAGGCCAGAGGGTCACTCAAGAGGTACGG,3.05,2.78,2.14,1,2.88,1.71,-0.107,0.997
GCTTACGGGTCAAAGGTTATAGCCTGAATAGAAT,3.15,6.87,4.5,2.7,9.3,4.01,-0.0478,1.65
GATACAGGTTCAAGGCCAGAGTACGCGTATTGAT,1.44,1.82,1.3,3.5,2.13,1.55,0.144,3.82
ACTAGCAGGCCAAGTTTGGGTCAGTCAAACAAAG,1.85,1.65,0.925,-0.416,0.0586,1.62,0.427,-0.265
TGAGTGAGGTTAAAGATCAGGGAACGTGGCGTCG,1.06,2.51,1.37,1.05,4.01,2.43,0.575,0.834
TCTTGTAGATCAGCCGGTTAAGAAAGCTGGCCAA,-0.307,-0.542,-0.822,0.73,-0.222,-0.482,-0.883,-0.659
GCGACTGGGGCTAAGCAGGTTACCATAAGGTTGG,0.946,0.126,0.179,-0.481,-0.00806,1.12,0.145,-0.2
TAGCCTACGTCATGCGGGCCAGTATAGTGTCGGC,-0.71,-0.452,-0.536,-0.98,-0.341,-1.7,-0.856,-1.16
CATACAGGGTCAGCTAGACCAGAGTAGGGACGGC,2.81,4.53,4.93,1.59,4.3,2.83,0.733,0.573
